Consider 13 compounds from PubChem BioAssay (NCI).

This is part of a sample that, as a whole, favours compounds with a hit. Of some 83,000 tested, about 20% had one in any assay.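 For each line, cells grew in 96-well plates with the test compound present at a single concentration for 48 hours.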 Values without a mark were called inactive. The source made the active and inactive calls. How the source made its calls: active means growth percent below 10; inactive means the rest.

Assay in all cases: NCI-60 one-dose screen, 48 h (100 = growth as untreated, 0 = no growth, -100 = all killed)
Holding throughout (details): 10 µM unless noted

The subject of assay [1] is SK-MEL-2 melanoma.
The test system of assay [2] is EKVX NSCLC.
In assay [3] the test system is SN12C renal.
Assay [4] deals with UO-31 renal.
The test system of assay [5] is TK-10 renal.
For assay [6], the system named is ACHN renal.
Assay [7] has as its system A498 renal.
Assay [8] concerns CCRF-CEM leukemia.
Assay [9] deals with MOLT-4 leukemia.
Assay [10] concerns SR leukemia.

As for `C=C(C)[C@@H]1CC[C@]2(C(=O)n3ccnc3)CC[C@]3(C)[C@H](CC[C@@H]4[C@@]5(C)CCCNC(C)(C)[C@@H]5CC[C@]43C)[C@@H]12`, the growth in assay [1] is 53.5%; in assay [2], 61.9%; in [3], 29.6%; in [4] it was 43.8%; in assay [5], 70.5%; in assay [6], 46.6%. Also, the growth in assay [7] was 84%; in assay [8], 0.353% (active); in assay [9], -15.9% (active); in assay [10], -33% (active).
Turning to `Cc1[nH]c(N=Nc2ccccc2)nc1N=Nc1ccccc1`, the growth in assay [1] was 39.8%; in [2], 20.5%; in [3], 39.2%; in [4], -22% (active); in [5], 13.1%; in [6], 7.3% (active). Moreover, the growth is 35% in assay [7], -24.1% (active) in [8], 13.8% in assay [9] and 23.1% in [10].
Consider `COc1cc2cc(c1Cl)N(C)C(=O)C[C@H](OC(=O)[C@H](C)N(C)C(=O)CCS)C[C@]1(C)O[C@H]1[C@H](C)[C@@H]1C[C@@](O)(NC(=O)O1)[C@H](OC)/C=C/C=C(\C)C2`, for which the growth in assay [1] was 20%; in assay [2] it was 38.8%; in [3], 28.2%; in [4], 47.4%; in assay [5], 62.4%; in assay [6] it was 25.4%. The growth in assay [7] was -21.9% (active); in [8], 16.2%; in assay [9], 13.1%; in assay [10], 12.2%.
Regarding `C=C1C(=O)O[C@H]2[C@H]1CC/C(COC(=O)CCCCC(=O)OC/C1=C/CC[C@@]3(C)O[C@H]3[C@H]3OC(=O)C(=C)[C@@H]3CC1)=C\CC[C@@]1(C)O[C@@H]21`, the growth in [1] was 71.9%; in [2] it was 59.1%; in assay [3], 27.8%; in assay [4] it was 45.8%; in assay [5], 25.2%; in [6], 12.6%. For the same compound, the growth in assay [7] is 124%; in [8] it was 0.447% (active); in assay [9], 10.3%; in assay [10], 2.3% (active).
Consider `CCCCn1c(=O)c(/C=C/C(=O)/C=C/c2ccc(OC)cc2)cc2cc(Cl)ccc21`, for which the growth was 84% in assay [1]; 91% in [2]; 75.9% in [3]; 62.8% in [4]; 112% in assay [5]; 103% in [6]. Further, the growth in [7] was 91.6%; in [8] it was 29.2%; in [9] it was 44.4%; in [10], 3.16% (active).
With `O=C(CN1N=C(c2ccc(F)cc2)CCC1=O)Nc1nc2ccccc2s1`, the growth in assay [1] was 92.7%; in assay [2], 24%; in assay [3], 40.2%; in assay [4], -84% (active); in [5], 95.3%; in assay [6] it was -23.6% (active). The growth is 97.8% in assay [7], -72.1% (active) in [8], 33.4% in assay [9] and -52.2% (active) in assay [10].
As for `O=c1[nH]nc(-c2ccc(Br)cc2)c2sc(NC(=S)Nc3ccc(Cl)cc3)nc12`, the growth was 101% in [1]; 89.8% in [2]; 109% in assay [3]; 89.2% in assay [4]; 123% in [5]; 102% in assay [6]. Further, the growth in assay [7] is 100%; in [8], 98.4%; in assay [9], 105%; in assay [10], 106%.
`O=C(Nc1ccc(N=Cc2ccccc2O)cc1)NC1C=c2ccccc2=CC1` (stereo not given): the growth in assay [1] was 102%; in assay [2] it was 106%; in assay [3] it was 102%; in assay [4], 81.9%; in [5], 111%; in assay [6] it was 102%. In addition, the growth was 83.5% in assay [7], 81% in assay [8], 93% in [9] and 95.1% in [10].
`COc1ccc(-n2nc(C(=O)NCC(=O)O)nc2-c2ccccc2)cc1`: the growth in [1] is 99.8%; in assay [2], 108%; in assay [3] it was 105%; in assay [4], 87.5%; in [5], 94.1%; in assay [6], 108%. Further, the growth was 113% in assay [7], 102% in [8], 100% in assay [9] and 102% in assay [10].
`COCCc1n(Cc2ccc3ccccc3c2)c2ccccc2[n+]1Cc1ccc2ccccc2c1`: the growth in [1] was -61.6% (active); in [2], 4.7% (active); in [3], -68% (active); in assay [4], -18.7% (active); in assay [5], -80.9% (active); in assay [6], 20.3%. Besides, the growth is -19.1% (active) in assay [7], -9.95% (active) in assay [8], -43.4% (active) in [9] and -57% (active) in assay [10].
As for `COc1cc(C2=NN(C=O)C(c3cccc(Nc4ccnc5cc(C(F)(F)F)ccc45)c3)C2)cc(OC)c1OC` (stereo not given), the growth is 70.7% in assay [1]; 61.5% in assay [2]; 62.4% in assay [3]; 37.6% in [4]; 46.5% in assay [5]; 65.5% in [6]. Besides, the growth in assay [7] is 65.4%; in [8] it was 37.5%; in assay [9] it was 21.5%; in assay [10], 32.3%.
For `Cc1c(O)c(=O)ccn1-c1nc2ccccc2s1`, the growth in assay [1] is 90.5%; in assay [2], 45.3%; in assay [3], 98.9%; in assay [4], 47.6%; in assay [5], 91.2%; in assay [6], 60.6%. Further, the growth is 95.8% in assay [7], 82.7% in [8], 103% in assay [9] and 91.3% in [10].
Regarding `N#CC1C(c2ccc(Cl)cc2)=Nc2c(c(-c3ccccc3)nn2-c2ccccc2)C12C(=O)Nc1ccc(Cl)cc12` (stereo not given), the growth was 71.3% in assay [1]; 40.1% in [2]; 60.2% in assay [3]; 22.6% in assay [4]; 47.8% in [5]; 36.6% in [6]. The growth was 60.3% in assay [7], 19.2% in [8], 15.3% in assay [9] and 36.5% in assay [10].
